Test systems include HCT-15 colon; HT29 colon; SNB-75 CNS; SNB-19 CNS; U251 CNS; PC-3 prostate; SK-MEL-5 melanoma; LOX IMVI melanoma; SK-MEL-28 melanoma; SK-MEL-2 melanoma; EKVX NSCLC; SN12C renal; UO-31 renal; TK-10 renal; ACHN renal; CAKI-1 renal; A498 renal; CCRF-CEM leukemia; MOLT-4 leukemia.
What all share (assay): NCI-60 one-dose screen, 48 h (100 = growth as untreated, 0 = no growth, -100 = all killed)
Common to all, as to settings: 10 µM

This is part of a sample that, as a whole, favours compounds with a hit. Of some 83,000 tested, about 20% had one in any assay.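 How to read the values: 0–100, growth inhibition (40 = 60% inhibited); 0, no net growth; -100 to 0, cell death (-40 = 40% of starting cells died; -100 = all dead).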 Unmarked numbers belong to inactive results. Activity calls are given as the source filed them. How the source made its calls: active means growth percent below 10; inactive means the rest.

`CO[C@@H]1CSSC1Cn1nc(-c2ccc(Oc3ccccc3)cc2)c2c(N)ncnc21` (stereo partly specified): the growth is 37.2% in the test with HCT-15 colon; 28.5% in the test with HT29 colon; 97.9% in the test with SNB-75 CNS; 69.1% in the test on SNB-19 CNS; 49.5% in the test on U251 CNS; 43.6% with PC-3 prostate. Further, the growth is 7.95% (active) with SK-MEL-5 melanoma; 39.4% in the test with LOX IMVI melanoma; -34.4% (active) in the test with SK-MEL-28 melanoma; 27.2% with SK-MEL-2 melanoma; 25.3% in the test on EKVX NSCLC; 60.6% in the test with SN12C renal. The growth in the test on UO-31 renal was 21.3%; in the test on TK-10 renal, 20.3%; with ACHN renal, 40.4%; with CAKI-1 renal, 32.4%; in the test with A498 renal, 80.8%; with CCRF-CEM leukemia, -8.26% (active). The growth in the test with MOLT-4 leukemia was -16.6% (active).

On to `Nc1cccnc1/C=N/NC(=S)NCCNC(=O)c1ccc(-n2nc(-c3ccccc3O)nc2-c2ccccc2O)cc1`, for which the growth in the test with HCT-15 colon was 17.9%; in the test on HT29 colon it was -42.8% (active); in the test on SNB-75 CNS, 48.1%; with SNB-19 CNS it was 13.2%; in the test on U251 CNS, 12.4%; in the test with PC-3 prostate it was 9.05% (active). In addition, the growth in the test on SK-MEL-5 melanoma is -42% (active); with LOX IMVI melanoma, -45.2% (active); in the test with SK-MEL-28 melanoma, 14.8%; in the test with SK-MEL-2 melanoma, -4.94% (active); in the test on EKVX NSCLC, 2.53% (active); with SN12C renal, 5.7% (active). In addition, the growth was -3.95% (active) in the test on UO-31 renal; 12.3% with TK-10 renal; 2.89% (active) in the test with ACHN renal; 4.97% (active) in the test with CAKI-1 renal; 73.7% with A498 renal; -6.46% (active) with CCRF-CEM leukemia. In addition, in the test on MOLT-4 leukemia, the growth was 11.8%.

For `CC1(c2ccccc2)NC(=O)N(CC(=O)Nc2ccc(C(=O)/C=C/C=C/c3ccccc3)cc2)C1=O` (stereo unspecified), the growth is 12.8% in the test on HCT-15 colon; 25.4% in the test on HT29 colon; 54.9% in the test on SNB-75 CNS; 61.6% in the test on SNB-19 CNS; 14.7% with U251 CNS; 36.4% in the test with PC-3 prostate. Besides, the growth in the test on SK-MEL-5 melanoma is 51.6%; with LOX IMVI melanoma, 26%; with SK-MEL-28 melanoma, 70.9%; in the test on SK-MEL-2 melanoma, 90%; in the test on EKVX NSCLC, 71.6%; in the test on SN12C renal, 66.9%. The growth in the test with UO-31 renal was 54.9%; in the test with TK-10 renal, 84.6%; with ACHN renal, 48.4%; in the test with CAKI-1 renal, 63.2%; with A498 renal, 70.6%; in the test on CCRF-CEM leukemia it was 32.4%. The growth in the test on MOLT-4 leukemia was 18.6%.

Take `CN1CCN(c2ccc(Nc3nc(NCCCNC(=O)C4CCCCC4)c4sccc4n3)cc2)CC1`: the growth with HCT-15 colon is 2.76% (active); in the test with HT29 colon it was -1.75% (active); with SNB-75 CNS, 62.9%; with SNB-19 CNS, 77.3%; in the test with U251 CNS, 17.1%; in the test on PC-3 prostate it was 50.6%. The growth in the test with SK-MEL-5 melanoma is 22.3%; in the test on LOX IMVI melanoma, 10.2%; in the test on SK-MEL-28 melanoma it was -81.3% (active); in the test on SK-MEL-2 melanoma it was 102%; in the test with EKVX NSCLC it was 67.3%; in the test with SN12C renal, 70.6%. Besides, the growth was 62.4% with UO-31 renal; 99.4% with TK-10 renal; 36.2% in the test with ACHN renal; 57.2% with CAKI-1 renal; 144% in the test on A498 renal; 18% with CCRF-CEM leukemia.

For the molecule `COc1ccc2[nH]cc(/C=N/Nc3cccc(Cl)n3)c2c1`, the growth in the test with HCT-15 colon is 29.6%; with HT29 colon it was 60.6%; in the test on SNB-75 CNS, 61.8%; in the test on SNB-19 CNS it was 61%; in the test on U251 CNS, 57.5%; in the test on PC-3 prostate, 35%. Besides, the growth is 64% with SK-MEL-5 melanoma; 28.8% with LOX IMVI melanoma; 96.4% in the test with SK-MEL-28 melanoma; 92% with SK-MEL-2 melanoma; 44.2% in the test with EKVX NSCLC; 38.7% with SN12C renal. Also, the growth in the test with UO-31 renal is 33.5%; with TK-10 renal, 91.1%; with ACHN renal, 47.8%; in the test with CAKI-1 renal, 46.7%; in the test on A498 renal, 120%; in the test with CCRF-CEM leukemia it was 9.72% (active). The growth in the test with MOLT-4 leukemia was 14.8%.

Take `COc1ccc(-c2ccc(/C=N/NC(=O)c3[nH]c4ccc(Br)cc4c3-c3ccccc3)o2)cc1`: the growth is 26.4% with HCT-15 colon; 55.1% in the test on HT29 colon; 33% in the test with SNB-75 CNS; 57.6% in the test on SNB-19 CNS; 26.2% in the test with U251 CNS; 55.1% in the test on PC-3 prostate. The growth in the test on SK-MEL-5 melanoma was 30.3%; in the test on LOX IMVI melanoma, 26.7%; with SK-MEL-28 melanoma it was 46.9%; with SK-MEL-2 melanoma, 34.3%; in the test with EKVX NSCLC, 60.1%; in the test on SN12C renal it was 35%. Further, the growth in the test with TK-10 renal was 88.4%; in the test with ACHN renal, 30.9%; in the test with CAKI-1 renal it was 28.4%; in the test with A498 renal it was 73.9%; with CCRF-CEM leukemia it was 10.5%; in the test on MOLT-4 leukemia, 20.9%.

For `CN1CCN(c2ccc(C(=O)/C=C/c3cc(C(F)(F)F)ccc3Cl)cc2)CC1`, the growth in the test with HCT-15 colon was -86.4% (active); in the test on HT29 colon it was 0.637% (active); in the test on SNB-75 CNS, 42.9%; with SNB-19 CNS, -99.2% (active); with U251 CNS it was -74.5% (active); in the test with PC-3 prostate it was -40.3% (active). The growth with SK-MEL-5 melanoma is -90.6% (active); in the test on LOX IMVI melanoma, -100% (active); in the test on SK-MEL-28 melanoma it was -97.6% (active); with SK-MEL-2 melanoma, 65.3%; with EKVX NSCLC it was -91.9% (active); in the test on SN12C renal, -90.1% (active). The growth with UO-31 renal is -99.2% (active); in the test on TK-10 renal, -94.4% (active); in the test with ACHN renal, -96.8% (active); in the test on CAKI-1 renal, -95.2% (active); in the test with A498 renal it was -49.7% (active); in the test with CCRF-CEM leukemia, 2.2% (active). Also, the growth with MOLT-4 leukemia is 2.26% (active).
